# Compound activity (PubChem BioAssay)
# The sample as a whole holds a higher share of hits than the screen did.
# T cruzi growth-1: T. cruzi intracellular proliferation inhibitors, primary screen, cell-based, beta-gal Tulahuen parasites, NIH3T3 host, luminescence; T. cruzi beta-gal in NIH3T3, GalScreen luminescence, 90 h; inhibition, % at 8.34 µM; 77,000 tested, 5.9% active; AID 624255, 2012;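 active means mean inhibition above about 93%, with at least 55% of replicates each passing it, limit read from the data, passing the limit was not always enough; inconclusive means only one of those two conditions holds; inactive means neither condition holds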
# C diff growth: C. difficile growth inhibitors, primary screen, HTS | Clostridium difficile clinical isolate growth, OD600, 24 h; stronger effect = lower value | growth activity, negative = inhibition, % at 16 µg/mL (by protocol) | 86,000 tested, 0.25% active | AID 1259249, 2017;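 active means mean growth activity at or below -80% and every replicate also at or below -80%; inconclusive means mean at or below -80% but some replicate above -80%; inactive means mean growth activity above -80%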
# T cruzi growth-2: T. cruzi intracellular proliferation inhibitors, confirmation, cell-based, NIH3T3 host, beta-gal parasite, luminescence, cherry-pick; T. cruzi beta-gal in NIH3T3, GalScreen luminescence, 90 h; 5,600 tested, 72% active; inhibition, % at 8.35 µM; shares compounds with T cruzi growth-1;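 active means mean replicate inhibition above about 95% and at least 55% of replicates individually reaching it, limit read from the data; inconclusive means only one of the two criteria is met; inactive means neither criterion is met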
# T cruzi growth-3: inhibitors of intracellular T. cruzi replication, confirmation, NIH3T3 host cells, beta-gal parasites, cherry-pick, set 2 | shares compounds with T cruzi growth-1 | T. cruzi beta-gal in NIH3T3, GalScreen luminescence, 90 h | inhibition, % at 2.09 µM | 5,600 tested, 21% active | AID 651740, 2012;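 active means mean inhibition above about 95%, with at least 55% of replicates also reaching it, limit read from the data; inconclusive means meets just one of the two conditions; inactive means meets neither condition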
# NIH3T3 tox: cytotoxicity in mouse NIH/3T3 fibroblasts, confirmation, cytotoxicity control for T. cruzi proliferation inhibitor project, cell-based, cherry-pick, single point | shares compounds with T cruzi growth-1 | NIH/3T3 viability, CellTiter-Glo ATP luminescence, 90 h | cytotoxicity (signal decrease), % at 8.35 µM | 5,600 tested, 14% active | AID 651742, 2012;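 active means mean signal decrease across replicates above about 35% based on untreated-well scatter, with enough replicates individually passing, limit read from the data; inconclusive means no rule stated though some were filed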
# 3T3 cytotox 2: NIH/3T3 fibroblast cytotoxicity, confirmation, cytotoxicity control, cell-based, cherry-pick, single point, set 2. shares compounds with T cruzi growth-1. NIH/3T3 viability, CellTiter-Glo ATP luminescence, 90 h. inhibition, % at 24.9 µM. 5,600 tested, 56% active. AID 651744, 2012;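 active means mean loss of cell viability signal at or above a set limit, and enough replicates individually reaching it; inconclusive means meets only the mean limit or only the replicate share; inactive means meets neither condition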
# Hits are given with their value; - = inactive; ? = inconclusive; . = not tested or not shown; ! = not confirmed by another sample.
SMILES,T cruzi growth-1,C diff growth,T cruzi growth-2,T cruzi growth-3,NIH3T3 tox,3T3 cytotox 2
O=C(c1cccc(F)c1)N1CC[C@@H]2[C@H](CO)Nc3ccc(C#Cc4cccc(F)c4)cc3[C@@H]21,-,-,.,.,.,.
C[C@H](CO)N1C[C@H](C)[C@@H](CN(C)C(=O)Cc2ccccc2)OCCCC[C@H](C)Oc2ccc(NC(=O)Nc3ccccc3)cc2C1=O,-,.,.,.,.,.
COc1ccc2c3c([nH]c2c1)[C@H](CO)N(C(=O)c1ccc(F)cc1)CC31CCN(C(=O)CC2CC2)CC1,.,-,.,.,.,.
COc1ccc(S(=O)(=O)Nc2ccc3c(c2)C(=O)N([C@H](C)CO)C[C@@H](C)[C@@H](CN(C)C)OCCCC[C@H](C)O3)cc1,-,-,.,.,.,.
O=S(=O)(Cc1ccccc1)N1CCCCN2[C@H](CO)[C@@H](c3ccc(-c4ccccc4)cc3)[C@H]2C1,112,-,101,-,-,106
CO[C@@H]1CN(C)C(=O)c2cc(NC(=O)Nc3cccc(F)c3)ccc2OC[C@H](C)NC[C@H]1C,-,.,.,.,.,.
CC(C)C#Cc1ccc2c(c1)O[C@H](CN(C)CC1CCOCC1)[C@@H](C)CN([C@@H](C)CO)S2(=O)=O,102.5,-,97.8,-,-,104.6
C[C@@H]1CCCCO[C@H](CN(C)C(=O)Nc2ccc3c(c2)OCO3)[C@H](C)CN([C@@H](C)CO)C(=O)c2cc(NC(=O)Nc3ccc4c(c3)OCO4)ccc2O1,-,.,.,.,.,.
O=C(C1CC1)N1CCCCN2[C@@H](CO)[C@H](c3ccc(C#CC4CC4)cc3)[C@@H]2C1,103.2,-,-,-,-,51.6
O=C(CN1CCOCC1)N1CCCCN2[C@H](CO)[C@H](c3ccc(/C=C/c4ccccc4)cc3)[C@H]2C1,99.9,-,96.6,-,-,105.1
C[C@H](CO)N1C[C@H](C)[C@@H](CN(C)C(=O)Nc2cccc3ccccc23)Oc2ccc(NS(=O)(=O)c3ccc(F)cc3)cc2CC1=O,-,-,.,.,.,.
C[C@H](NC(=O)C[C@H]1C=C[C@H](NC(=O)C2CC2)[C@@H](CO)O1)c1ccccc1,.,-,.,.,.,.
Cc1ccc(S(=O)(=O)Nc2ccc3c(c2)C(=O)N([C@@H](C)CO)C[C@H](C)[C@@H](CN(C)S(=O)(=O)c2c(C)noc2C)OCCCC[C@H](C)O3)cc1,-,-,.,.,.,.
C[C@H]1CN([C@@H](C)CO)C(=O)c2cc(/C=C/c3ccccc3)cnc2O[C@H]1CN(C)S(=O)(=O)c1ccccc1F,-,-,.,.,.,.
C[C@@H]1CN([C@H](C)CO)C(=O)c2cc(NC(=O)Nc3ccc(F)cc3)ccc2O[C@@H](C)CCCCO[C@@H]1CN(C)C(=O)Cc1ccccc1,-,-,.,.,.,.
CN(C)CC(=O)N[C@H]1CC[C@H](CCNC(=O)C2CC2)O[C@@H]1CO,.,-,.,.,.,.
COc1ccccc1C#Cc1ccc2c(c1)O[C@@H](CN(C)Cc1ccccc1)[C@@H](C)CN([C@@H](C)CO)S2(=O)=O,122.2,-,103.9,105.9,-,-
COc1cccc(NC(=O)N[C@H]2CC[C@H](CC(=O)N3CCCCC3)O[C@@H]2CO)c1,-,.,.,.,.,.
COc1ccc(S(=O)(=O)N[C@@H]2C=C[C@@H](CC(=O)NCCc3ccccc3)O[C@@H]2CO)cc1,-,-,.,.,.,.
